# SW480 rereplic – inducers of DNA re-replication in SW480 colon cancer cells; 340,000 tested, 1.8% active; SW480 DNA re-replication, Hoechst DNA content imaging, 48 h; Potency, µM (series often up to 46.1 µM), without a hit: at the highest dose re-replication activation, hits mostly activators; also: % of control where 0% means no effect; nearly all actives have a fitted effect of over 55% in size
#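 Per well, 250 cells were exposed to pinned compound for 48 hr. Nuclear DNA was visualised with Hoechst (40 min, 37 C) and total object intensity recorded by fluorescence scanning.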
# RORgamma inh – ROR gamma (mouse) transcription inhibition. P51450. Drosophila S2 Gal4-RORgamma UAS-luciferase reporter, 20 h. Potency, µM (doses to about 53.6 µM), for inactives: top-dose activity change, negative = inhibition, actives largely listed as inhibitors. 310,000 tested, 5.4% active. AID 2551; also: % is scaled to controls: 0 for no effect and ±100 for the full control effect; nearly all actives have a fitted effect of over 60% in size
# Target sequence (P51450 whole entry, looked up, the tested form may be a part): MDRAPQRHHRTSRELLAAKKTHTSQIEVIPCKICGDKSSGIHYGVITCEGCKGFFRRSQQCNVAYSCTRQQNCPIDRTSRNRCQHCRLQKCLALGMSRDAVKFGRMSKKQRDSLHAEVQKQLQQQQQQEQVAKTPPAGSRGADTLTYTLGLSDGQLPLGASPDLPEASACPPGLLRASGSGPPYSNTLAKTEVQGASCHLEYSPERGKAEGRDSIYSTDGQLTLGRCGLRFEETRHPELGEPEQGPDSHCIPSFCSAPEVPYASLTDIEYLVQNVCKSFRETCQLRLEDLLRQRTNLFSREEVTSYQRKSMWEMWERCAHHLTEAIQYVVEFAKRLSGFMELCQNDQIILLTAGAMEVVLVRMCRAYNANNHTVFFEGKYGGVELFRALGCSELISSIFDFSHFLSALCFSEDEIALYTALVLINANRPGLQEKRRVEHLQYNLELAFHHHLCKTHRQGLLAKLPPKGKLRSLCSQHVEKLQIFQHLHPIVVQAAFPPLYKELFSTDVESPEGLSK
#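 Drosophila S2 cells stably expressing Gal4-DBD/mouse RORγ fusion under metallothionein promoter plus UAS-luciferase; compound 1 h, then 700 uM CuSO4 induction for 20 h at ambient temperature; inhibition read as reduced luminescence.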
# MCF10A rereplic – induces DNA re-replication in MCF 10a normal breast cells | MCF 10A DNA re-replication, Hoechst nuclear intensity, 48 h | Potency, µM (doses to about 46.1 µM), inactives show at the highest dose activity, positive = re-replication, usual class: activators | 350,000 tested, 2.9% active; also: % of control where 0% means no effect; nearly all actives have a fitted effect of over 50% in size
# Gal4-VP16 FLuc – Gal4-VP16 reporter inhibition counter-screen. Drosophila S2 Gal4-VP16 UAS-luciferase, luminescence, 20 h. Potency, µM (series often up to 53.6 µM), inactives show top-dose activity, negative = inhibition, hits mostly inhibitors. 310,000 tested, 3.5% active. AID 2546;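 also: Gal4-VP16 expression switched on by copper sulfate through the metallothionein promoter; % is scaled to controls: 0 for no effect and ±100 for the full control effect; nearly all actives have a fitted effect of over 50% in size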
# KB-V1 MDR tox – kills drug-selected multidrug resistant KB-V1 cells; KB-V1 MDR cells viability, CellTiter-Glo, 72 h; Potency, µM (doses to about 46.1 µM), actives largely listed as cytotoxic; AID 1347076; 400,000 tested, 3.4% active; also: % is scaled to controls: 0 for no effect and ±100 for the full control effect; nearly all actives have a fitted effect of over 60% in size
#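 Readout: CellTiter-Glo luminescence, 10 min after addition. Cells: KB-V1 MDR subline, 72 h at 37 degrees C with compound. Analysis: corrected, normalized data fitted to concentration-effect curves.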
# KB-3-1 tox – kills parental KB-3-1 adenocarcinoma cells; KB-3-1 viability, CellTiter-Glo ATP luminescence, 72 h; Potency, µM (highest dose often 46.1 µM), actives largely listed as cytotoxic; 400,000 tested, 1.4% active; also: % is scaled to controls: 0 for no effect and ±100 for the full control effect; nearly all actives have a fitted effect of over 60% in size
#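 Cytotoxicity measured as CellTiter-Glo luminescence after 72 h at 37 C. Compound titrations were pinned onto drug-naive KB-3-1 parental adenocarcinoma cells grown in DMEM with 10% FBS, and normalized data fitted to concentration-response curves.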
# Starred values were filed as active, the others as inactive; i = inactive; ? = inconclusive; · = not tested or not shown. An excerpt weighted towards active compounds, which were near 10% of everything screened. Calls follow the shape of the dose curve; as a rule, active = well fitted curve in the direction sought with a large enough effect; inconclusive = small, poorly fitted or top-dose-only effect, or another doubt; inactive = no such curve, though single readings can be large; an effect the other way counts as inactive or inconclusive. Potency is read from the fitted curve at half-maximal effect.
SMILES,SW480 rereplic,RORgamma inh,MCF10A rereplic,Gal4-VP16 FLuc,KB-V1 MDR tox,KB-3-1 tox
CCc1ccc(C(=O)Nc2cccc(-c3nn[nH]n3)c2)s1,-8%,-18%,-2%,-27%,i,i
O=C(O)COc1ccc(CCNS(=O)(=O)c2ccccc2)s1,-4%,0%,-1%,-3%,·,·
Cc1ccc(C(O)(COC(=O)C(C)C)COC(=O)C(C)C)c(O)c1,?,-106%,?,32µM*,?,?
COc1ccc(Br)cc1CNC(=O)c1ccc2c(c1)nc1n2CCCCC1,·,·,·,·,i,i
CNC(=O)c1ccc2nc(Cc3ccccc3)oc2c1,·,·,·,·,i,i
Cc1ccc(NC(=S)Nc2cccc3cnccc23)cc1,0%,?,26%,?,i,i
Cc1cc(-c2ccccc2)nc(N/N=C/c2cccnc2)n1,-7%,-10%,-5%,-7%,?,i
COc1cccc(CNC(=O)CCNS(=O)(=O)c2ccc3c(c2)CCCC(=O)N3)c1,·,·,·,·,i,i
Cc1cc(C)n2nc(SCC(=O)Nc3ccccc3)nc2n1,-1%,14%,1%,9%,?,i
Cc1cc(C(=O)N2CCC2(C)C(=O)NS(=O)(=O)c2ccccc2Cl)nn1C (stereo unspecified),·,·,·,·,i,i
Clc1cccc(CSc2nnc(-c3c[nH]c4ccccc34)o2)c1,-5%,-21%,11µM*,-9%,?,i
O=C1C=CC(=O)c2c(O)c(N3CCN(CCOCCO)CC3)c(Br)c(O)c21,?,·,3%,·,4.1µM*,5.2µM*
C=Cc1ccc(Cn2c(C)c(C(=O)NCc3ccc4c(c3)OCCO4)sc2=O)cc1,·,·,·,·,9.2µM*,?
COc1ccc(CN(C(=O)c2nsc(Cl)c2Cl)C(C(=O)NC2CCCCC2)c2ccc(OC)cc2)cc1 (stereo unspecified),2%,-25%,2%,-8%,21µM*,i
CC(C)C[C@H](NC(=O)c1[nH]cnc1C(=O)N[C@H](C)c1ccccc1)C(=O)OC(C)(C)C,?,5µM*,?,5.6µM*,?,?
O=c1[nH]c(/C=C/c2ccccc2F)nc2ccccc12,3.7µM*,-45%,8.2µM*,-16%,2.6µM*,4.6µM*
COC1OC(CO)C(OC2OC(C(=O)O)C(OC3OC(COS(=O)(=O)O)C(OC4OC(C(=O)O)C(OC5OC(CO)C(OC6OC(C(=O)O)C(OC7OC(COS(=O)(=O)O)C(OC8OC(C(=O)O)=C[C@H](O)C8OS(=O)(=O)O)C(O)C7NC(C)=O)[C@@H](O)C6O)C(O)C5NC(C)=O)[C@@H](O)C4O)C(O)C3NC(C)=O)[C@@H](O)C2O)C(O)C1NC(C)=O (stereo partly specified),0%,-2%,-5%,3%,·,·
Cc1ccc(C(=O)N2CC3(C(C)C)CN(C(=O)c4ccc(C)cc4)CC(C(C)C)(C2)C3=O)cc1,1%,-4%,5%,-2%,i,i
O=C(N/N=C/c1ccc(Br)s1)c1cccc([N+](=O)[O-])c1,-8%,0.45µM*,?,1µM*,?,?
COc1ccc(C(CNC(=O)c2cccc(S(=O)(=O)NCc3ccccc3)c2)N2CCOCC2)cc1 (stereo unspecified),-1%,·,-4%,·,18µM*,i
Cc1ccc(Cl)cc1NC(=O)C1CCN(C(=O)c2cnn(-c3ccccc3)c2-n2cccc2)CC1,·,·,·,·,i,?
COc1cc(NC(=O)c2cccs2)c(C(=O)OCC(=O)NC(=O)NCc2ccccc2)cc1OC,23%,22%,15µM*,-1%,i,i
COc1ccc(/C=N/NC(=O)c2ccncc2)cc1CSc1nc2ccccc2s1,?,7.1µM*,?,6.3µM*,?,i
COc1ccc(C2(C)NC(=O)N(CC(=O)NCCC3=CCCCC3)C2=O)cc1OC (stereo unspecified),-9%,4%,3%,6%,i,i
CCOC(=O)N/N=C\c1ccc([N+](=O)[O-])o1,-1%,-19%,-5%,-7%,?,i
CCOC(=O)c1c(C)[nH]c(C)c1C(=O)COC(=O)c1sccc1C,-4%,·,-2%,·,18µM*,i

# Screening data (PubChem)
